Several values for one entry are separate records, joined by “and”; a condition that tells them apart may be missing. Equal entries are not always repeated. Inconclusive results are not listed. A call without a number means that no potency is given here. The source holds several records for some structures; these can differ, active in one and inactive in another. Activity calls are given as the source filed them. Unless noted, calls come from the whole dose curve.
Key:
[1] = Nuclear factor erythroid 2-related factor 2/antioxidant responsive element (Nrf2/ARE) small molecule agonists: qHTS cell viability counter screen in human keratinocytes (AID 1919968; active = well fitted curve in the direction sought with a large enough effect in the repeat runs; an effect the other way counts as inactive or inconclusive; note: nearly all actives have a fitted effect of over 55% in size; note: potency is the fitted concentration of half-maximal effect)
How it was run: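 Stably transfected HaCaT (KeratinoSens), 1,500/well. Test agents in DMSO were applied for 23 h, 37 C/5% CO2. CellTiter-Fluor was incubated 1 h before the fluorescence read.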

[2] = target: Gonadotropin-releasing hormone receptor (Homo sapiens) (UniProt P30968); test: Human gonadotropin-releasing hormone receptor (GnRHR) small molecule agonists, calcium flux assay in GnRHR-HEK293 cells (AID 1920063); note: nearly all actives have a fitted effect of over 35% in size
How it was run: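 Stable human GnRHR HEK293 line. 18 h plating, then calcium dye for 1 h at 37 C. Agonist-mode compound addition from DMSO stocks; fluorescence monitored 3 min.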

[3] = G protein-coupled receptor (GPCR) small molecule agonists, calcium flux assay: HEK293 wild type cell line counter screen (AID 1920065); note: potency is the fitted concentration of half-maximal effect
How it was run: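 Following 18 h incubation at 37 C/5% CO2, plates got calcium dye for 1 h; compounds, ATP or DMSO were then pinned in and fluorescence followed kinetically (480/540 nm).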

[4] = p53 small molecule agonists, cell-based qHTS assay with human liver microsomes (AID 1963577);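 note: p53 response element beta-lactamase reporter cells with liver microsomes plus NADPH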
How it was run: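 16 h, 37 C exposure of p53RE-bla cells to compounds with human liver microsomes and NADPH (0.5 mg/mL final each); detection via LiveBLAzer mixture, 2 h dark at room temperature.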

[5] = p53 small molecule agonists, cell-based qHTS assay with rat liver microsomes (AID 1963578)
How it was run: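 With rat liver microsomes and NADPH present (0.5 mg/mL final each), p53RE-bla cells are treated with compound for 16 h at 37 C. LiveBLAzer detection mixture is then applied for 2 h at room temperature in the dark.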

[6] = p53 small molecule agonists, cell-based qHTS assay with human liver microsomes: qHTS cell viability counter screen (AID 1963579); note: nearly all actives have a fitted effect of over 45% in size; note: potency is the fitted concentration of half-maximal effect
How it was run: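 In this multiplexed counter screen, the reporter plates were subsequently treated with CellTiter-Glo so that cell viability, reflected by luminescence, could be recorded for p53RE-bla cells dosed 16 h with compounds under microsomal activation (HLM and NADPH).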

[7] = p53 small molecule agonists, cell-based qHTS assay with rat liver microsomes: qHTS cell viability counter screen (AID 1963580); note: nearly all actives have a fitted effect of over 45% in size; note: potency is the fitted concentration of half-maximal effect
How it was run: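 Cytotoxicity counter screen: intracellular ATP read by CellTiter-Glo luminescence in the p53 reporter wells. HCT-116 p53RE-bla cells were treated for 16 h at 37 C alongside rat liver microsomes and NADPH, each 0.5 mg/mL final.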

[8] = p53 small molecule agonists, cell-based qHTS assay: qHTS cell viability counter screen (AID 1963581); note: nearly all actives have a fitted effect of over 45% in size; note: potency is the fitted concentration of half-maximal effect
How it was run: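 qHTS counter screen: 16 h compound exposure at 37 C of p53RE-bla HCT-116 cells (4,000 per well, seeded 5 h prior), cell viability by ATP luminescence.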

[9] = target: 5-hydroxytryptamine receptor 2A (Homo sapiens) (UniProt P28223); test: 5-hydroxytryptamine receptor 2A (HTR2A) small molecule antagonists, cell-based qHTS assay (AID 1963586); note: nearly all actives have a fitted effect of over 45% in size; note: potency is the fitted concentration of half-maximal effect
How it was run: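 CHO cells stably expressing human HTR2A were plated for 18 h at 37 C, then loaded with calcium dye for 1 h. Compounds were preincubated 5 min at room temperature before DOI (4 nM solution) was added. Kinetic fluorescence was read for 3 min.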

[10] = target: 5-hydroxytryptamine receptor 2A (Homo sapiens) (UniProt P28223); test: 5-hydroxytryptamine receptor 2A (HTR2A) small molecule agonists, cell-based qHTS assay (AID 1963587); note: nearly all actives have a fitted effect of over 30% in size; note: potency is the fitted concentration of half-maximal effect
How it was run: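 Kinetic calcium-flux fluorescence (2 min, 1 sec intervals) after compound addition in agonist mode. HTR2A-CHO cells were cultured 18 h, then dye-loaded 1 h at 37 C.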

[11] = target: Muscarinic acetylcholine receptor M1 (Homo sapiens) (UniProt P11229); test: Cholinergic receptor muscarinic 1 (CHRM1) small molecule antagonists, cell-based qHTS assay (AID 1963588); note: nearly all actives have a fitted effect of over 40% in size
How it was run: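 Compounds were tested at 15 concentrations in three independent runs. Dye-loaded CHRM1-CHO cells were exposed 5 min at room temperature before stimulation by acetylcholine added at 50nM. Intracellular calcium was read kinetically on FDSS for 3 min.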

[12] = target: Muscarinic acetylcholine receptor M1 (Homo sapiens) (UniProt P11229); test: Cholinergic receptor muscarinic 1 (CHRM1) small molecule agonists, cell-based qHTS assay (AID 1963589); note: nearly all actives have a fitted effect of over 35% in size; note: potency is the fitted concentration of half-maximal effect
How it was run: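 Kinetic fluorescence (1 s intervals) of calcium-sensitive dye in human M1 CHO cells after compound addition; cells pre-incubated 18 h at 37 C/5% CO2 and dye-loaded 1 h.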

[13] = cAMP Responsive Elements (CRE) small molecule agonists, cell-based qHTS assay (AID 1963590)
How it was run: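 Test agents in DMSO were incubated 3 h at 37 C/5% CO2 with CRE-bla HEK 293T cells seeded 18 h earlier; LiveBLAzer B/G FRET substrate was added and read after 2 h at room temperature.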

[14] = cAMP Responsive Elements (CRE) small molecule antagonists, cell-based qHTS assay (AID 1963591; active = well fitted inhibition curve with a large enough effect in the signal ratio in the repeat runs, not every such curve was filed as active; the % refers to the signal ratio)
How it was run: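 Reporter line CRE-bla HEK 293T in dialyzed-FBS DMEM; cells preincubated 18 h, treated 3 h with compound plus NKH477 (0.25 uM final); LiveBLAzer FRET, 2 h RT.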

[15] = target: Beta-2 adrenergic receptor (Homo sapiens) (UniProt P07550); test: Adrenergic beta2 receptor (ADRB2) small molecule antagonists, cell-based qHTS assay (AID 1963592); note: series mostly up to about 92 µM; nearly all actives have a fitted effect of over 50% in size
How it was run: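 Assay format: CHO-ADRB2 cells, 18-20hr seeding at 37C/5% CO2, then compound plus 1nM isoproterenol agonist mix for 0.5hr RT. Homogeneous time-resolved fluorescence cAMP detection after 1hr, expressed as 665/615 nm ratio.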

[16] = target: D(2) dopamine receptor (Homo sapiens) (UniProt P14416); test: Dopamine D2 receptor (DRD2) small molecule agonists, cell-based qHTS assay (AID 1963594); note: nearly all actives have a fitted effect of over 35% in size
How it was run: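 cAMP accumulation in DRD2-HEK293 cells measured by HTRF after 1 h detection; compounds added 10 min before NKH477 (200nM […]) forskolin-analogue stimulation, 30 min at room temperature, with Ro20-1724 present at 0.1 mM final.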

[17] = target: D(2) dopamine receptor (Homo sapiens) (UniProt P14416); test: Dopamine D2 receptor (DRD2) small molecule antagonists, cell-based qHTS assay (AID 1963595; active = well fitted inhibition curve with a large enough effect in the signal ratio in the repeat runs, with a control signal flat; the % refers to the signal ratio)
How it was run: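 DRD2-HEK293; 0.1 mM Ro20-1724; cpd 10 min RT; NKH477 200 nM + quinpirole 12 nM, 30 min RT; HTRF cAMP (cAMP-d2/anti-cAMP cryptate), 665/620 nm ratio after 1 h.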

[18] = p53 small molecule agonists, cell-based qHTS assay (AID 1963582; active = well fitted activation curve with a large enough effect in the signal ratio in the repeat runs, not every such curve was filed as active; the % refers to the signal ratio)
How it was run: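 Measured: fluorescence from cleaved LiveBLAzer substrate. System: p53RE-bla cells, 16 h compound treatment at 37 C, 2 h substrate step at room temperature.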

[19] = target: Beta-2 adrenergic receptor (Homo sapiens) (UniProt P07550); test: Adrenergic beta2 receptor (ADRB2) small molecule agonists, cell-based qHTS assay (AID 1963593);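 note: CHO cells stably overexpressing human ADRB2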
How it was run: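 CHO cells stably over-expressing ADRB2 were plated overnight at 37C, then dosed with compounds plus a stimulation mix containing 100uM IBMX and 25uM Ro-20-1724 for 0.5hr at room temperature. cAMP was measured by HTRF competition, 1hr.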

[20] = target: KiSS-1 receptor (Homo sapiens) (UniProt Q969F8); test: Human kisspeptin (KISS1R) small molecule agonists, calcium flux assay in KISS1R-HEK293 cells (AID 1920064; active = well fitted curve in the direction sought with a large enough effect in the repeat runs; an effect the other way counts as inactive or inconclusive)
How it was run: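 After overnight (18 h) culture at 37 C/5% CO2, human KISS1R-HEK293 cells received calcium dye for 1 h, then test compound; emission at 540 nm (excitation 480 nm) was tracked for 3 min.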

Chain of Gonadotropin-releasing hormone receptor (Homo sapiens) (P30968 whole entry, looked up): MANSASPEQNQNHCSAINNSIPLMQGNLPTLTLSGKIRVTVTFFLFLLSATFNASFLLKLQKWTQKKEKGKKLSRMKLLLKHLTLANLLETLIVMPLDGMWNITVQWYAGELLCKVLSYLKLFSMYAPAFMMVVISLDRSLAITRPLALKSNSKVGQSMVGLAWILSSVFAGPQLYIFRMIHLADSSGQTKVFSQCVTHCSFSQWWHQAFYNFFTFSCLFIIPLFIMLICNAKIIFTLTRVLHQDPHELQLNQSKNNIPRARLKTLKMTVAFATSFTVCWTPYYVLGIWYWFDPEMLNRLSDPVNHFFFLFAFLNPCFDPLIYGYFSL
Chain of Muscarinic acetylcholine receptor M1 (Homo sapiens) (P11229 whole entry, looked up): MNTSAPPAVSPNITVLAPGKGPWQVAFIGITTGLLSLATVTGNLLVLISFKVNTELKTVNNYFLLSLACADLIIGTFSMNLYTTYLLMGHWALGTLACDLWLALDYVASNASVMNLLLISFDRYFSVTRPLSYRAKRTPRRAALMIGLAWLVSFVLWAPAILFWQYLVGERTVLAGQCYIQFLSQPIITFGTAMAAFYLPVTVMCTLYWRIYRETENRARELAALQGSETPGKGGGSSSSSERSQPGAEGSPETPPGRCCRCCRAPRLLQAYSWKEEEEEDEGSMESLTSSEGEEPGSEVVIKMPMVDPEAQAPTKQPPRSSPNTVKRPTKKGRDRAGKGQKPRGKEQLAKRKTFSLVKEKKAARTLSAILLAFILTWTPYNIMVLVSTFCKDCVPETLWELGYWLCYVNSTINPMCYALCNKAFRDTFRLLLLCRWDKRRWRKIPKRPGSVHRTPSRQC
Chain of KiSS-1 receptor (Homo sapiens) (Q969F8 whole entry, looked up): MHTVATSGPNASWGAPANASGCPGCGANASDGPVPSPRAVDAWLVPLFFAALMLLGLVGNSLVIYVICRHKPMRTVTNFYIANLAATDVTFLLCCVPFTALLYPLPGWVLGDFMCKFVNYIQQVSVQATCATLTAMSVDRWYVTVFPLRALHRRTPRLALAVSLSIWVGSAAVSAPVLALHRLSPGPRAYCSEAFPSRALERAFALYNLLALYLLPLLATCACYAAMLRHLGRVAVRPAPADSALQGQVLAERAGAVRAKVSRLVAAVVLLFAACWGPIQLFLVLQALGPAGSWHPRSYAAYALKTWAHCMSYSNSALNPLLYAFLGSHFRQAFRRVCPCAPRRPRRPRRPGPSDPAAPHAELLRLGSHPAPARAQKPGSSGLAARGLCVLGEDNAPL
Chain of Beta-2 adrenergic receptor (Homo sapiens) (P07550 whole entry, looked up): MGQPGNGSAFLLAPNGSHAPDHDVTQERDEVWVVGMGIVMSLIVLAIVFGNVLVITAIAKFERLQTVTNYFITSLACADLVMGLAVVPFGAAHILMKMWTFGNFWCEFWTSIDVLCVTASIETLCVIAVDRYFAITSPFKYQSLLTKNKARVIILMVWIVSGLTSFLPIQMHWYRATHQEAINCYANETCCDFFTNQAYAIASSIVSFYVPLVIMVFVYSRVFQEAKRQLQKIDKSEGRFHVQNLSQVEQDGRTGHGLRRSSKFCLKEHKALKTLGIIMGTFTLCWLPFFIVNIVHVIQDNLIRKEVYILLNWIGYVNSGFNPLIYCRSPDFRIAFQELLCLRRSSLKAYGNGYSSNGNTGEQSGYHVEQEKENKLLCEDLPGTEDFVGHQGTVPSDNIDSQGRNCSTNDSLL
Chain of 5-hydroxytryptamine receptor 2A (Homo sapiens) (P28223 whole entry, looked up): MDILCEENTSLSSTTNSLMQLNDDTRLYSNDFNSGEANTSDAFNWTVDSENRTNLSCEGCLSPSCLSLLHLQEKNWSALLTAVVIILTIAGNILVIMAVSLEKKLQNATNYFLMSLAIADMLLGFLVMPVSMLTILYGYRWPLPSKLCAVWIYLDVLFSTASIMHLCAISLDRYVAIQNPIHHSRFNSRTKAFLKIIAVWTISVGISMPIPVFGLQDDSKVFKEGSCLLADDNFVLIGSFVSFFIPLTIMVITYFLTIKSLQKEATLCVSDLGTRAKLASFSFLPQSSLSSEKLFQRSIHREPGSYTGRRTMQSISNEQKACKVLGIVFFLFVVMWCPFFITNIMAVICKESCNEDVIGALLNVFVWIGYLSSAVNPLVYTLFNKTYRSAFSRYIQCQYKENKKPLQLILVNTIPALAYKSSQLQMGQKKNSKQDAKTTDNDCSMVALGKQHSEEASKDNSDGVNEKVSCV
Chain of D(2) dopamine receptor (Homo sapiens) (P14416 whole entry, looked up): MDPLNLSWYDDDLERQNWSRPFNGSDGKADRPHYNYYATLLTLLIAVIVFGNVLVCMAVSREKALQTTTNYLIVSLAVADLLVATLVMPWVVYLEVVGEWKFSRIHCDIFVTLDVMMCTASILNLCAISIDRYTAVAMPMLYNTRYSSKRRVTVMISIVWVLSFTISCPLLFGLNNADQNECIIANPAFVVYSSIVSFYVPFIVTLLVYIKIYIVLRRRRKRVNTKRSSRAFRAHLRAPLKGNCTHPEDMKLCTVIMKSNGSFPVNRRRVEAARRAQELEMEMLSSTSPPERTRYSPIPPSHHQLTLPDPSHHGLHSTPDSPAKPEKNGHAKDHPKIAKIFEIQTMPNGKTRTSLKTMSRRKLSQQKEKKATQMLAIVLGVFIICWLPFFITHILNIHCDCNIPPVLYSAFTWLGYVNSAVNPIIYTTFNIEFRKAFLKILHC

SMILES	Potency [1]	Potency [2]	Potency [3]	Potency [4]	Potency [5]	Potency [6]	Potency [7]	Potency [8]	Potency [9]	Potency [10]	Potency [11]	Potency [12]	Potency [13]	Potency [14]	Potency [15]	Potency [16]	Potency [17]	Potency [18]	Potency [19]	Potency [20]
O=C=NC1CCCCC1	inactive	inactive	inactive	inactive	inactive	inactive	inactive	inactive	inactive	inactive	inactive	inactive	inactive	inactive	inactive	inactive	inactive	–	–	–
Nc1ccccc1C(=O)O	inactive	inactive	inactive	inactive	inactive	inactive	inactive	inactive	inactive	inactive	inactive	inactive	inactive	inactive	inactive	inactive	inactive	inactive	inactive	–
CCC1(CC)C(=O)C=CNC1=O	inactive	inactive	inactive	inactive	inactive	inactive	inactive	inactive	inactive	inactive	inactive	inactive	inactive	inactive	inactive	inactive	inactive	–	inactive	–
CC(C)Nc1ccc(Nc2ccccc2)cc1	30.5 µM (active)	inactive	inactive	inactive	inactive	28.8 µM (active) and 28.9 µM (active)	36.2 µM (active) and 45.8 µM (active)	–	11.8 µM (active) and 16.8 µM (active)	inactive	–	–	–	–	inactive	–	–	inactive	–	–
CC(C)(C)CC(C)(C)c1ccc(O)cc1	27.3 µM (active)	–	inactive	inactive	inactive	16.2 µM (active) and inactive	37.4 µM (active) and inactive	43.2 µM (active)	18.8 µM (active) and inactive	34.7 µM (active)	–	49 µM (active) and inactive	–	–	inactive	inactive	–	–	–	inactive
CCC[CH2][Sn]([Cl])([Cl])[CH2]CCC	1.23 µM (active) and 2.17 µM (active)	–	inactive	inactive	inactive	–	–	–	inactive	inactive	inactive	inactive	–	–	inactive	inactive	inactive	–	–	inactive
COc1ccc(CO)cc1	inactive	inactive	inactive	inactive	inactive	inactive	inactive	inactive	inactive	inactive	inactive	inactive	inactive	inactive	inactive	inactive	inactive	inactive	inactive	inactive
C[C@H]1CCCC(=O)CCC/C=C/c2cc(O)cc(O)c2C(=O)O1	58.9 µM (active) and inactive	–	inactive	inactive	inactive	inactive	inactive	inactive	inactive	–	inactive	inactive	inactive	–	inactive	inactive	inactive	–	–	inactive
Cc1ccc(OP(=O)(Oc2ccc(C)cc2)Oc2ccc(C)cc2)cc1	inactive	–	inactive	inactive	–	inactive	inactive	–	inactive	–	–	inactive	inactive	inactive	inactive	inactive	–	inactive	inactive	inactive
CC(C)(C1CCC(O)CC1)C1CCC(O)CC1 (stereo unspecified)	inactive	–	–	inactive	inactive	inactive	inactive	inactive	inactive	inactive	inactive	inactive	inactive	inactive	–	inactive	inactive	inactive	–	inactive
Nc1ccccc1	inactive	inactive	inactive	inactive	inactive	inactive	inactive	inactive	inactive	inactive	inactive	inactive	inactive	inactive	inactive	inactive	inactive	inactive	inactive	inactive
O=[N+]([O-])CCO	inactive	–	inactive	–	–	inactive	inactive	inactive	inactive	inactive	inactive	inactive	inactive	inactive	–	inactive	inactive	inactive	–	inactive
ClCC(Cl)(Cl)Cl	inactive	–	–	inactive	inactive	inactive	inactive	inactive	inactive	–	inactive	inactive	inactive	inactive	inactive	inactive	inactive	inactive	–	inactive
C[Si](Cn1cncn1)(c1ccc(F)cc1)c1ccc(F)cc1	inactive	–	inactive	inactive	inactive	inactive	–	–	–	inactive	–	inactive	–	inactive	inactive	inactive	inactive	–	–	inactive
O=C(CCN1CC1)OCC(CO)(COC(=O)CCN1CC1)COC(=O)CCN1CC1	inactive	–	inactive	inactive	inactive	–	–	inactive	–	inactive	–	inactive	inactive	inactive	inactive	inactive	–	inactive	inactive	inactive
CN1CC[C@]23c4c5ccc(O)c4O[C@H]2[C@@H](O)CC[C@H]3[C@H]1C5	inactive	–	inactive	inactive	inactive	inactive	inactive	inactive	inactive	inactive	inactive	inactive	inactive	inactive	inactive	–	inactive	–	–	inactive
CCCC[n+]1ccc(C)cc1	inactive and 27.2 µM (active)	–	inactive and 39 µM (active)	–	–	inactive and 40.6 µM (active)	inactive and 20.3 µM (active)	–	inactive	inactive and 43.4 µM (active) and 39 µM (active)	inactive	inactive	inactive	inactive	inactive	inactive	–	–	inactive	–

Source: PubChem BioAssay (Tox21)
